JMJD2A Tudor – inhibitors of human JMJD2A Tudor domain; AlphaScreen JMJD2A-Tudor / H3K4me3 peptide binding; Potency, µM (titrated, usually from 114 µM), for inactives: at the top dose activity change, negative = inhibition, hits mostly inhibitors; 4.4% of 390,000 active; further: on the % scale 0 is the no-effect control and ±100 the full control effect; nearly all actives have a fitted effect of over 50% in size
GLS inh – blocks human kidney-isoform glutaminase activity; 0.21% of 410,000 active; O94925; Potency, µM (titrated, usually from 45.5 µM), inactives show at the highest dose activity change, negative = inhibition, most hits filed as inhibitors; GLS enzymatic activity, qHTS titration; AID 624170; further: on the % scale 0 is the no-effect control and ±100 the full control effect
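Read-out is an Amplex red fluorescence increase coupled through glutamate oxidase and HRP, measured before and after 30 min room-temperature incubation. hKGA is in 45 mM KH2PO4 (pH 8.2) with 0.02% Tween-20; glutamine added as 1mM solution.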
HP1b chromo inh – blocks HP1-beta chromodomain binding to methylated histone tails; P83916; AlphaScreen HP1-beta / biotin-H3K9me3 peptide binding; Potency, µM (top dose mostly 114 µM), for inactives: top-dose activity change, negative = inhibition, usual class: inhibitors; 0.56% of 390,000 active; AID 540317; further: nearly all actives have a fitted effect of over 70% in size
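Compound inhibition of the preformed complex between 50 nM HP1-beta and 50 nM biotinylated H3K9me3 peptide was read by AlphaScreen. Buffer was PBS pH 7.4 with 0.01% Tween-20. Incubations ran 30 min at room temperature, with 10 ug/mL donor/acceptor beads.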
BAZ2B inh – inhibitors of human BAZ2B bromodomain. AlphaScreen BAZ2B-H3K14Ac peptide displacement. Potency, µM (top dose mostly 114 µM), inactives show top-dose activity change, negative = inhibition, actives largely listed as inhibitors. Q9UIF8. 4.4% of 360,000 active; further: on the % scale 0 is the no-effect control and ±100 the full control effect; nearly all actives have a fitted effect of over 60% in size
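AlphaScreen displacement: compounds (up to 110uM) incubated 30 min at room temperature with a preformed 50 nM BAZ2B/50 nM biotinylated H3K14Ac peptide complex in PBS pH 7.4 with Tween-20. Donor and acceptor beads at 10 ug/mL final added, 20 min light-protected before reading.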
G9a inh – blocks human histone lysine methyltransferase G9a; Q96KQ7; G9a H3K9 monomethylation, AlphaScreen, 2 h; Potency, µM (doses to about 102 µM), without a hit: at the top dose activity, negative = inhibition, hits mostly inhibitors; 8.8% of 350,000 active; AID 504332; further: on the % scale 0 is the no-effect control and ±100 the full control effect; nearly all actives have a fitted effect of over 75% in size
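Readings reflect AlphaScreen signal from monomethyl-H3K9 antibody detection. HMT at 20 nM; substrate b-H3K9 500 nM; cofactor SAM 20 uM; 2 h RT reaction; compounds tested as titrations in qHTS with 15 min preincubation.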
An asterisk follows results filed as active; ? = inconclusive; · = not tested or not shown; ! = not confirmed by another sample; [ ] = dose if it differs, or a comment. Rows were chosen to be rich in hits. Some 10% of all compounds tested hit in one or more screens of this group. The call rests on the fitted dose curve; in most records, active means well fitted curve in the direction sought with a large enough effect; inconclusive means small, poorly fitted or top-dose-only effect, or another doubt; inactive means no such curve, though single readings can be large; an effect the other way counts as inactive or inconclusive. Potency means the concentration at half of the fitted maximal effect.

SMILES	JMJD2A Tudor	GLS inh	HP1b chromo inh	BAZ2B inh	G9a inh
Cc1ccc(-c2cc(C(=O)NN3CCOCC3)c3cc(Br)ccc3n2)o1	-13.1%	2.2%	16.6%	-32.7%	?
O=C(/C=C/c1ccco1)N(Cc1ccc(F)cc1)C1CCS(=O)(=O)C1 (stereo unspecified)	-18.2%	-5.8%	11.8%	-5.6%	·
COc1ccc(C(=O)COC(=O)[C@H](C)Nc2ccc(C(F)(F)F)cc2[N+](=O)[O-])c(OC)c1	-32.3%	?	-23.6%	50.1µM*	?
NC(=O)c1ccc[n+]([C@H]2O[C@@H](COP(=O)([O-])OP(=O)(O)OC[C@H]3O[C@@H](n4cnc5c(N)ncnc54)[C@H](O)[C@@H]3O)[C@H](O)[C@@H]2O)c1	79.4µM*	-9.0%	22.7%	35.5µM*	-24.8%[12.7 µM]
CC(=O)c1c(C)[nH]c(C(=O)CSc2nnc(NC3CC3)s2)c1C	-11.3%	4.1%	63.7%	-22.6%	50.1µM*
COc1ccc(OC)c(C(=O)CSc2nnc(C3CC3)n2C2CC2)c1	·	5.1%	·	·	·
CCOC(=O)C(C)Sc1ncc(-c2ccccc2)cn1 (stereo unspecified)	25.2%	-2.7%	89.4%	25.8%	67.0%
CSc1ccc(CCNC(=O)CCCn2c(=O)c3cccn3c3ccccc32)cc1	?	2.8%	-0.8%	-31.4%	14.1µM*
O=C1OC(c2ccc(Cl)cc2)=N/C1=C\C=C\c1ccco1	?	0.2%	-10.0%	·	14.1µM*
CCOc1ccc(Cl)cc1/C=N/NC(N)=O	-10.2%	-8.4%	40.1%	7.9%	15.3%
CCOC(=O)C(CC(=O)O)NCc1ccco1 (stereo unspecified)	17.8µM*	0.6%	4.2%	-4.7%	39.8µM*
COc1ccc2nc(SCC(=O)N3CCNC3=O)[nH]c2c1	2.2%	-2.2%	28.9%	-27.2%	-44.6%
O=C(NCCc1c[nH]c2ccccc12)c1ccc2nc[nH]c2c1	-30.8%	10.6%	13.0%	50.1µM*	-11.6%[59 µM]
N=c1c2c(ncn1Cc1ccco1)Oc1cc(O)ccc1C2c1ccccc1 (stereo unspecified)	-16.2%	3.3%	42.2%	-21.5%	·
O=C(NCCCn1ccnc1)C(=O)NCC1OCCN1S(=O)(=O)c1ccc(F)cc1 (stereo unspecified)	56.2µM*	-0.3%	28.0%	6.31µM*	19.5%
COc1cc(/C=C2\SC(=S)N(CC(=O)O)C2=O)ccc1OC(=O)c1ccco1	-16.6%	13.5%	-6.8%	-27.9%	?
NC1(C(=O)O)CCCCC1	·	·	·	·	1.89µM*!
COc1ccc2ccccc2c1CN1CCN(C(=O)c2ccco2)CC1	-33.3%	-12.4%	0.5%	?	-10.9%
O=C(c1ccccc1)N1CCN(CC(O)Cn2ccc3ccccc32)CC1 (stereo unspecified)	?	9.0%	?	56.2µM*	11.2µM*
CCc1nnc(NC(=O)c2nc(S(C)(=O)=O)ncc2Cl)s1	10µM*	-5.2%	45.8%	-26.6%	7.08µM*
COc1ccc(OC)c(NC(=O)c2nc(S(=O)(=O)Cc3ccccc3)ncc2Cl)c1	-18.5%	?	-13.2%[57 µM]	-34.7%	35.5µM*
c1cnc2c(c1)ncc1cscc12	2.0%	2.2%	38.2%	3.8%	0.2%[59 µM]
COc1ccc(NC(=O)/C=C\C(=O)N(c2ccc(C(C)C)cc2)C(C(=O)NCc2ccco2)c2ccc(C)cc2)cc1 (stereo unspecified)	-32.1%	-4.6%	44.2%	-17.3%	?
CCOC(=O)Cc1csc(NC(=O)COc2ccc(N(C)S(=O)(=O)c3ccc(C)cc3)cc2)n1	-17.1%	-11.1%	26.9%	2.9%	12.9%
Cc1c(N2C(=O)/C(=C\c3ccc(N(C)C)cc3)N(C)C2=S)c(=O)n(-c2ccccc2)n1C	?	17.1%	?	44.7µM*	39.8µM*
SMILES	JMJD2A Tudor	GLS inh	HP1b chromo inh	BAZ2B inh	G9a inh
COc1ccc(C(=O)C2C(c3ccc(-c4ccccc4[N+](=O)[O-])o3)NC(=O)NC2(O)C(F)(F)F)cc1 (stereo unspecified)	?	1.6%	-7.9%	?	?
COC(=O)[C@H]1Cc2c([nH]c3ccccc23)[C@H](c2ccccc2)N1	-11.0%	12.5%	12.5%	-16.2%	20.5%
COc1cccc(CCNC(=O)C2CCC(=O)N(Cc3cccc(OC)c3)C2)c1 (stereo unspecified)	2.8%	-2.0%	22.9%	-10.1%	11.9%
Cc1cccc(-c2sc(Nc3ccccc3)n[n+]2-c2ccccc2)c1	79.4µM*	0.1%	15.2%	50.1µM*	-20.4%[2.33 µM]
CC1CC(O)(Cc2ccccc2)C(C)CN1C (stereo unspecified)	-3.3%	3.4%	20.2%	-0.1%	9.3%[12.7 µM]
COc1cccc(CN2CC(C(=O)NCc3cccc(N4CCCC4)c3)CCC2=O)c1 (stereo unspecified)	-35.3%	-5.6%	15.7%	?	79.4µM*
COc1ccc2c(c1)cc1c(=O)n(CC(=O)NC3CC3)nc(C)n12	8.0%	3.4%	42.1%	1.3%	8.4%[59 µM]
O=C(Nc1ccc(NC(=O)C23CC4CC(CC(C4)C2)C3)cc1)c1cc(F)c(F)cc1Cl	-8.8%	7.8%	9.5%	1.5%	-5.8%
Cc1cc(C)c(Nc2cc(S(=O)(=O)O)c(N)c3c2C(=O)c2ccccc2C3=O)c(C)c1	7.94µM*	16.5%	?	5.62µM*	2.82µM*
CN(C)c1ccc(NC(=O)c2ccc(Cn3cc([N+](=O)[O-])cn3)cc2)cc1	50.1µM*	13.6%	44.7µM*	25.1µM*	14.1µM*
O=C(CN1CCN(c2ccc(O)cc2)CC1)Nc1cc(S(=O)(=O)N2CCCCC2)ccc1Cl	?	-10.2%	50.1µM*	·	7.94µM*
COc1ccc(N2CCN(C(=O)CN3CCN(c4nc(-c5ccc(F)cc5)cs4)CC3)CC2)cc1	31.6µM*	2.0%	?	20µM*	?
Cc1cccc(Cn2nnc3c2C(=O)c2ccccc2C3=O)c1	-13.7%	·	-26.0%	12.6µM*	?
O=[N+]([O-])c1cccc(/C=N\N2CCN(Cc3ccccc3Cl)CC2)c1	44.7µM*	-2.8%	?	35.5µM*	10µM*
O=[N+]([O-])c1cc(/C=N/O)ccc1Oc1cccc(Cl)c1	?	0.0%	-3.3%	?	-7.8%[59 µM]
COC(=O)c1c(C)c2c(C)cc3ccccn3c-2c1C(=O)OC	?	11.6%	?	?	?
CC1CCN(C(=O)CCN2C(=O)/C(=C/c3cccs3)SC2=S)CC1	28.2µM*	15.0%	?	?	31.6µM*
O=Cc1cc(N=Nc2ccc(S(=O)(=O)O)cc2)ccc1O	-19.5%	?	-3.1%	·	·
O=C(Oc1cccnc1)c1ccc([N+](=O)[O-])cc1	-13.8%	0.0%	19.6%	?	10µM*
Cc1ccc(N(CCC#N)C(=O)COC(=O)c2ccccc2SCC(=O)N2CCCC2)cc1	-4.1%	-4.8%	21.6%	-18.3%	-46.9%[59 µM]
CCOC(=O)c1c(/N=C/c2ccc(OC)cc2O)sc2c1CCN(C)C2	44.7µM*	0.2%	?	39.8µM*	·
C/C(CCN1CCc2nc(-c3ccccc3)c(-c3ccccc3)cc2C1)=N\O[C@@H](C)c1cn([C@H](CO)Cc2ccccc2)nn1	·	·	·	?	44.7µM*
COc1ccc(S(=O)(=O)NC(C)C(=O)NCc2cccnc2)cc1C (stereo unspecified)	-12.4%	3.1%	31.8%	8.9%	?
